According to PubChem BioAssay AID743484 (Broad Institute, 2014):
Results with a measured potency or affinity are listed apart. Active and inactive are the calls of the source.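 The calls were made as follows: active = cell-killing compounds whose fitted half-effect concentration is at most twice their highest valid dose; inconclusive = flat curve with 30 to 70% signal loss, or poor fit; inactive = the rest.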

Test: cytotoxicity in A549 cells, dose response, cytotoxicity control, cell-based, CellTiter-Glo luminescence, cherry-pick (AID 743484)
Settings: A549 viability, CellTiter-Glo ATP luminescence, 72 h; series mostly up to 26 µM
With `COc1ccc2[nH]c3c(=O)n(CCCCC(=O)NCCC(C)C)c(=S)[nH]c3c2c1` the outcome was “inactive”.
For `Cc1ccc(S(=O)(=O)N2CC[C@H]3[C@H](CO)Nc4ccc(Br)cc4[C@H]32)cc1`, the outcome was “inactive”.
For `COc1ccc(Cn2c(-c3ccc(Cl)cc3)c[n+]3ccccc23)cc1`, the outcome was “inactive”.
With `C[C@@H]1CCCCO[C@H](CN(C)C(=O)CCCN(C)C)[C@H](C)CN([C@@H](C)CO)C(=O)c2cc(NC(=O)Nc3cccc4ccccc34)ccc2O1` the outcome was “inactive”.
In the case of `CCOc1ccccc1NC(=O)c1ccc2ccccc2c1`, the outcome is reported as “inactive”.
With `COc1cccc(C(=O)Nc2cc(C)nn2-c2ccccc2)c1OC` the outcome was “inactive”.
For `Cc1c(C(=O)O)sc2nc(CSc3ncc(C(F)(F)F)cc3Cl)[nH]c(=O)c12`, the outcome was “inactive”.
For `COC(=O)c1c(NC(=O)CCC(=O)O)sc(Cc2ccccc2)c1C`, the outcome was “inactive”.
With `Cc1[nH]c(=S)sc1Cc1ccc(Cl)c(Cl)c1` the outcome was “inactive”.
With `Cc1cc(C)c(OCCNC(=O)c2ccccc2Sc2ccccc2C#N)c(C)c1` the outcome was “inactive”.
For `C[C@@H]1CCCCO[C@H](CN(C)CC2CC2)[C@H](C)CN([C@@H](C)CO)C(=O)c2cc(NC(=O)Nc3cccc4ccccc34)ccc2O1`, the outcome was “inactive”.
In the case of `Cc1noc(C)c1NC(=O)Nc1ccc2c(c1)C(=O)N([C@H](C)CO)C[C@@H](C)[C@@H](CN(C)C(=O)Nc1ccc3c(c1)OCO3)OCCCC[C@@H](C)O2`, the outcome is reported as “inactive”.
In the case of `CCn1c(-c2cc(-c3ccc(OC(C)C)cc3)nc3ccccc23)n[nH]c1=S`, the outcome is reported as “inactive”.
With `COc1ccc(-n2cc(-c3ccccc3)c3c(N4CCOCC4)ncnc32)cc1` the outcome was “inactive”.
